# Many of the other results were omitted from the sample, so hits are more common in it than they were.
# ST2 IL33 inh – blocks human ST2 binding to IL-33; Q01638; AlphaLISA ST2-Fc/biotin-IL-33 interaction, 1 h; 78,000 tested, 2.3% active; AID 1259354; inhibition, % for hits at 17 µM; in the data active means inhibition above about 30%
# Target sequence (Q01638 whole entry, looked up): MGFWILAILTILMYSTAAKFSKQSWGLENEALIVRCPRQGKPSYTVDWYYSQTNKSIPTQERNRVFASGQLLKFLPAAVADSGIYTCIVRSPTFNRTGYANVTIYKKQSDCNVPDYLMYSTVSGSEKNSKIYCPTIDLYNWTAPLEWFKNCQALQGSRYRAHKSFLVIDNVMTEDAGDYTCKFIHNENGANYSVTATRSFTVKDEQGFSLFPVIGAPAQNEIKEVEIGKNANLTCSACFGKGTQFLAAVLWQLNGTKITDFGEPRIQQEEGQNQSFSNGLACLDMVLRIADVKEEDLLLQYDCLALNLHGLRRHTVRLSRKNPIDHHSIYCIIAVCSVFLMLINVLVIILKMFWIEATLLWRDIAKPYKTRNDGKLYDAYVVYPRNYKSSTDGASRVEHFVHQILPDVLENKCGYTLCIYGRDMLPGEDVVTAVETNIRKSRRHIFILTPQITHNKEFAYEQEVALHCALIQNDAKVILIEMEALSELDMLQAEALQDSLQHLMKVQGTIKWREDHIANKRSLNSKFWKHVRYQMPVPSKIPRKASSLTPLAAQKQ
# * = called active by the depositor; i = inactive; ! = repeats disagree.
SMILES,ST2 IL33 inh
O=C(Cc1ccccc1)N(c1ccccc1)c1ccccc1,i
N#CC(C#N)=C1C(Cl)=C(N2CCCCC2)c2ccccc21,82%*
CC(=O)N1N=C(c2c(-c3ccccc3)c3cc(Cl)ccc3[nH]c2=O)CC1c1ccc(Cl)cc1 (stereo unspecified),i
Nc1cc(-c2nc3ccccc3o2)ccc1Cl,i
COc1ccc(Nc2ncnc(N)c2[N+](=O)[O-])cc1Cl,i
Cc1ccc(-c2nnc(SCC(=O)NC(C)(C)C)o2)cc1,i
O=C(Nc1ccc(Cl)cc1[N+](=O)[O-])c1cccs1,33%*
Cc1ccc(Nc2cc(C)nc(Nc3ccc(NC(=O)Cc4ccccc4)cc3)n2)cc1,i
CC(C)=C1[C@H]2CC[C@@H]1C(C(=O)O)[C@@H]2C(=O)NCc1ccc(Cl)cc1 (stereo partly specified),i
COc1ccc(-c2cc(C(F)(F)F)nc(NCc3ccccc3)n2)cc1OC,i
NC1=NC(=O)CC(C(=O)Nc2cc(Cl)cc(Cl)c2)S1 (stereo unspecified),i
Cc1cccc(-n2ncc3c(Nc4ccc(F)cc4)ncnc32)c1,i
NC(=O)CN1CCOC(Cc2cccc3ccccc23)C1 (stereo unspecified),i
CCOc1ccc(C(=O)Nc2cc(-c3nc4ncccc4o3)ccc2C)cc1,i
CC(=O)Nc1c(C(=O)C2CC2)oc2ccc(Cl)cc12,i
CCC(C)NC(=O)C1c2cc(OC)c(OC)cc2C(=O)N(C)C1c1ccccc1F (stereo unspecified),i
COc1ccc(N2CCN(Cc3ccc(OC)c(C)c3C)CC2)cc1,i
CCOC(=O)CC1=C(C(=O)OCC)C(c2ccc(C)o2)C(C#N)=C(N)O1 (stereo unspecified),i
CC(C)(CC(=O)O)CC(=O)N1Cc2[nH]cnc2C[C@H]1c1nc(-c2ccc3c(c2)OCO3)no1,i
COc1ccccc1NC(=O)NC1CC(=O)N(Cc2ccccc2Cl)C1 (stereo unspecified),i
N#Cc1nc(COc2ccc(Br)cc2)oc1N1CCCC1,72%*
O=C(CCCN1C(=O)S/C(=C\C=C\c2ccccc2)C1=O)Nc1ccc(C(=O)O)cc1,32%*
O=C(CNS(=O)(=O)c1cccs1)NCc1cccnc1,79%*
COc1c(Br)cc(Br)cc1/C=C1\C(=O)N(c2ccccc2)N=C1C,i
COc1ccc(C2C(=C(O)c3ccccc3)C(=O)C(=O)N2c2nccs2)cc1OC (stereo unspecified),i
SMILES,ST2 IL33 inh
O=c1c2c(-c3ccc(Br)cc3)csc2ncn1-c1ccccc1,i
O=C(Cn1c(=O)oc2ccccc21)N1CCC2(CC1)C(=O)Nc1ccccc12,i
O=C(CN1C(=O)CCSc2ccccc21)Nc1ccc(Br)cc1,i
O=c1/c(=C/c2ccco2)sc2n1CN(c1ccc([N+](=O)[O-])cc1)CN=2,i
Cc1cccc(N(CC(=O)N2CCC[C@H]2C(=O)O)S(C)(=O)=O)c1,i
CCOc1ccccc1N=Cc1c(O)n(-c2ccccc2C)c(=O)c2ccccc12,i
Cn1c(C2CCC2)nc2cc(C(=O)NC3Cc4ccccc4C3)cc(NC(=O)C3CCCO3)c21 (stereo unspecified),i
CCOc1ccc(C(=O)NC2CC(=O)N(c3cccc(F)c3)C2)cc1OCC (stereo unspecified),i
O=C(NCc1cccnc1Oc1ccc(F)cc1F)c1[nH]ncc1Cl,i
Cc1ccc[n+](C2C(c3ccc([N+](=O)[O-])cc3)C(C#N)=C([S-])NC2(O)C2CC2)c1 (stereo unspecified),50%*
CCOc1ccc(C(=O)N2CCC3(CCNC(=O)CC3)CC2)cc1OCC,i
Cc1cc(C)cc(NC(=O)C2CCCN2C(=O)c2ccc(-c3noc(C)n3)cc2)c1 (stereo unspecified),i
Cc1nc2ccccc2nc1-c1ccc([N+](=O)[O-])cc1,i
O=C1N=c2ccc(Br)cc2=C1c1sc(Nc2cccc(C(F)(F)F)c2)nc1O,i
CCOc1cc(C2C(C#N)=C(N)OC3=C2C(=O)CC(c2ccccc2)C3)ccc1OC (stereo unspecified),i
CC(C)(C)c1ccc(O)c(CN2CCOC3(CNCCOC3)C2)c1 (stereo unspecified),i
CCN1/C(=C/C=c2/sc3nc4ccccc4n3c2=O)C=Cc2ccccc21,43%*
O=C(Nc1ccc(Br)cc1)c1c[nH]c(=O)n(-c2ccccc2)c1=O,i
COc1ccccc1N=Cc1cccc([N+](=O)[O-])c1O,i
O=C(Cn1nc(-c2ccccc2)ccc1=O)NCCN1CCC(Cc2ccccc2)CC1,i
Cc1nc2c(C(=O)NC3CCCC3)c[nH]n2c(=O)c1Cc1cccc(Cl)c1,i
Cc1ccccc1-c1c(C(F)(F)F)oc2c(C)c(O)ccc2c1=O,i
NC(=O)c1csc(-c2cc(NC3CCCC3)nc3[nH]ccc23)n1,i
COc1ccc(C(=O)Nc2sc3c(c2C(N)=O)CCCC3)cc1[N+](=O)[O-],31%*
COCCCNC(=O)C1CCN(c2ccc(-c3cccs3)nn2)CC1,i
SMILES,ST2 IL33 inh
CC1=C(C(N)=O)C(c2cccc(F)c2)n2nc(SCc3ccccc3Cl)nc2N1 (stereo unspecified),i
O=C(Cn1nc(-c2ccccc2)ccc1=O)NCCCN1CCC(Cc2ccccc2)CC1,53%*
CC(=O)Nc1nnc(-c2ccccc2SCc2ccccc2)s1,i
COc1ccc(C(=O)O/N=C(/N)c2ccccn2)cc1OC,i
COc1ccccc1N1CCN(Cc2cc(I)c(O)c(OC)c2)CC1,i
COC(=O)C1C(=O)C2=C(CC1C)NC(C)=C(C(=O)OC(C)C)C2c1cccc(O)c1 (stereo unspecified),i
C=CCNc1ccccc1C(=O)N1CCCC1c1nc(C(C)C)no1 (stereo unspecified),i
COc1ccc(OCC(=O)Nc2cc(Cl)c(OC)cc2OC)cc1,i
CCN(CC)C(=O)Cc1cn(C)c2ccccc12,i
CCOc1ccc(-c2nc(SCC(=O)Nc3ccc4c(c3)OCCO4)n3[nH]c(=O)cc3n2)cc1,i
COc1ccc(N2COc3ccc(Cl)cc3C2)cc1,37%*
COC(=O)c1c(NC(=O)COc2ccc(C(C)(C)C)cc2)sc2c1CCC2,i
Cn1cc(/C=C2\C(=O)NN(c3ccccc3)C2=O)c2ccccc21,i
CC1=C[C@@H](CNC(=O)c2ccc(C#N)cc2)[C@H](C(C)C)C[C@H]1CC(=O)Nc1ccccn1,81%*
Cc1ccc(-n2c(CN3CCN(S(=O)(=O)c4ccc5c(c4)CCC5)CC3)nc3cccnc32)cc1,i
C[C@]12CC[C@@H]3c4ccc(O)cc4CC[C@H]3[C@@H]1CCC2=O,i
Cc1ccnc(Nc2nc(-c3ccc(O)c(O)c3)cs2)c1,44%*
Cc1nc2ccccc2n1C(=O)c1ccccc1[N+](=O)[O-],i
COc1ccccc1N1CCN(Cc2cc([N+](=O)[O-])c(O)c3ncccc23)CC1,34%*
